Over roughly 16,000 sequences, “Z-score” has its median near -0.37; the highest 2% begin near 3.2. The sample holds the highest values, similar sequences and a random draw of the others, so the mix is not that of the screen.
These sequences were tested on RBM10 RRM1-ZnF (GST-tagged construct) (assay: RNAcompete 7-mer binding Z-score; higher = stronger binding preference).
How it was run: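 A designed pool of 241 399 RNAs, each up to 41 nt and transcribed from microarray-derived DNA templates, was used at 1.5 nmol with 20 pmol of GST-tagged RBM10 constructs. The mixture, in 1 ml Hepes pH 7.8 buffer with KCl, NaCl, glycerol, DTT, BSA and glutathione Sepharose beads, was held 30 min at 4°C and then washed four times for 2 min at 4°C. Bound RNA was read out by microarray hybridisation, and enrichment of each heptamer motif was scored as a one-sided Z-score over the probes carrying it.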

Row | Sequence | RNAcompete 7-mer binding Z-score
1 | GUUGGGG | 4.26
2 | AGGGGCG | 2.28
3 | CGGUUGA | 1.01
4 | UUACUAC | -0.707
5 | AGGGAAG | 4.53
6 | GGGGGGC | 2.37
7 | CUAUCGG | -0.5
8 | CGCCUAA | -0.694
9 | AAAGUCC | -0.561
10 | AGGGGCA | 2.47
11 | UGGGGCU | 2.3
12 | UAUGGGG | 3.4
13 | AAAUGGC | 1.05
14 | AGAUGAU | 0.287
15 | GGGGAGA | 3.3
16 | GGCUCAU | -0.318
17 | GUCAGCU | -0.425
18 | GGGAGAU | 2.7
19 | GUUGAGC | 0.706
20 | CGGGAGG | 3.02
21 | AUGGCAU | 0.514
22 | CGGAUGU | 1.04
23 | CGGGAUG | 2.48
24 | GGGGGAC | 2.25
25 | UAUGUGA | 0.118

Row | Sequence | RNAcompete 7-mer binding Z-score
26 | GGGUAGU | 3.11
27 | GAUACGU | -0.022
28 | UGUGCCA | -0.542
29 | CUGCGGA | 0.199
30 | GAGACCA | -0.126
31 | UUCUUAG | -0.698
32 | UUCGUUG | -0.162
33 | AAGGUGA | 3.66
34 | UUGGGAG | 2.68
35 | AGGGGAG | 2.9
36 | GGUGGAU | 2.75
37 | GGUAGGU | 3.31
38 | CUAGGGG | 2.46
39 | UUUCGAA | -0.678
40 | GAGGGGU | 3.59
41 | CGUCCCG | -0.594
42 | CCAGGGU | 1.29
43 | GGGUAGC | 2.73
44 | GGGCAGC | 1.32
45 | GGUAGAG | 3.37
46 | ACUGCUG | -0.675
47 | AAGGUGU | 2.55
48 | UAUGGGA | 2.85
49 | CUGAGGC | -0.0155
50 | GUGGGCG | 3

Row | Sequence | RNAcompete 7-mer binding Z-score
51 | UAUAGGG | 2.69
52 | AGCGGGU | 3.07
53 | GAAGGAC | 2.33
54 | UUAUCAG | -0.399
55 | AGGAGGG | 3.53
56 | GGACAAU | 0.927
57 | GGAAAAA | 1.86
58 | AGGUACG | 0.751
59 | AGUACAA | -0.158
60 | CGUGAUC | -0.704
61 | AUAGGCA | 0.686
62 | CCACUGG | -0.152
63 | AGGUAUG | 2.16
64 | AUUGGGG | 3.01
65 | GGGCGGA | 2.86
66 | UGGGAGC | 2.86
67 | CGCGCCA | -0.337
68 | GGGAGUG | 3.73
69 | GGGUAGG | 4.65
70 | GUGUGGG | 3.93
71 | AGGGUGU | 3.11
72 | AGGGAUA | 4.2
73 | AGGGAGG | 3.68
74 | UGUUCUC | -0.746
75 | CAUUUAC | -0.85

Row | Sequence | RNAcompete 7-mer binding Z-score
76 | AAUCGAA | -0.181
77 | GGGAGGC | 2.92
78 | CCUGAGG | 0.339
79 | GGGAUGC | 3.06
80 | GUAUGGA | 2.12
81 | GGGGGGA | 3.3
82 | CCGAAGG | 0.179
83 | CGAGGGG | 2.86
84 | GCAGCGC | -0.178
85 | GAGAAGA | 1.22
86 | AUGUCCG | -0.626
87 | GGGGAGC | 2.29
88 | CUAGCGA | -0.347
89 | CACGUGG | 0.566
90 | UCGGGAG | 1.12
91 | GGUUUGG | 3.62
92 | AGUAGGA | 2.8
93 | GAAUGGA | 4.02
94 | CGUUCUA | -0.811
95 | UGUUUAG | -0.0155
96 | GGGCGAA | 2.22
97 | UAUGGGU | 2.81
98 | UGGUGAG | 2.98
99 | GGGGGUC | 2.18
100 | UCCAGAG | -0.35

Row | Sequence | RNAcompete 7-mer binding Z-score
101 | ACUAGUG | 0.0983
102 | GGGUUAC | 2.16
103 | CGGGGUG | 3.76
104 | UAUGGAA | 1.22
105 | GGGAUUC | 1.12
106 | CAGGGAA | 2.96
107 | GCAUUCG | -0.444
108 | GUGAGGC | 1.53
109 | CCGGGGU | 2.08
110 | CAUGGGU | 2.24
111 | ACAGAAG | 0.595
112 | UGAAGGA | 2.99
113 | GGAGGUG | 3.72
114 | GCCCAUA | -0.805
115 | UGGGGAU | 3.57
116 | UCUGACG | -0.535
117 | CCGUUCC | -0.967
118 | CUACAGA | -0.636
119 | AAGGUGG | 4.39
120 | CUUGGGU | 1.38
121 | GAUGGAG | 3.52
122 | AUGGGCG | 2.86
123 | CGGGUGG | 3.64
124 | AACGUCA | -0.574
125 | GUAGGAC | 1.4

Row | Sequence | RNAcompete 7-mer binding Z-score
126 | AGAAUCC | -0.785
127 | AUGGGUU | 2.89
128 | AAGGAGA | 3.37
129 | GAAUCGG | 1.41
130 | GCAAGGA | 2.4
131 | GUUACCG | -0.0999
132 | GGAAGGA | 4.79
133 | UUAUAAC | -0.704
134 | CCCUUAU | -0.831
135 | AGGGUAA | 4.13
136 | CUGGGAU | 1.11
137 | AACGGGA | 3.45
138 | GUGGGAC | 2.35
139 | AAGGAAC | 2.26
140 | CCCUUCA | -0.776
141 | GAGCGGC | 1.44
142 | CGUAAAG | -0.116
143 | ACCAGCC | -0.672
144 | UGAGGGU | 3.48
145 | GAGGUAA | 2.23
146 | UCGAGGG | 1.95
147 | GCGAAAA | 0.0528
148 | AAGGGUA | 4.59
149 | AAGAAGG | 3.54
150 | UCGGGUU | 1.12

Row | Sequence | RNAcompete 7-mer binding Z-score
151 | CAACGAU | -0.409
152 | GGGUAGA | 3.74
153 | UGCCGAC | -0.652
154 | CCGGGUA | 0.625
155 | UUGGGUG | 3.83
156 | AUAAAGU | -0.155
157 | CAAGUAA | -0.275
158 | GAGGGAG | 3.2
159 | GACUAAC | -0.626
160 | GGUUAGU | 1.7
161 | UGUCUCG | -0.649
162 | GAGUGGA | 3.26
163 | AAACCAG | -0.324
164 | UGGGGGC | 3.07
165 | GGUAGCG | 1.67
166 | UUUUAAC | -0.818
167 | GGGGUUU | 3.16
168 | GGGGGCG | 2.47
169 | UAGGGGG | 3.97
170 | UAGGUCC | -0.165
171 | GGAUGGA | 4.23
172 | GCGGGUA | 2.88
173 | GGGAAUG | 3.93
174 | AAGCAUG | -0.035
175 | UGUACAU | -0.422

Row | Sequence | RNAcompete 7-mer binding Z-score
176 | AAUGGAC | 2.03
177 | UCCGAUA | -0.746
178 | AUGGGAG | 3.64
179 | AGGGUAC | 2.1
180 | AAUGGUG | 2.79
181 | UGGGAAA | 2.58
182 | CACGGGU | 1.99
183 | CCUACCU | -0.766
184 | CACAACA | -0.363
185 | AACGGGU | 3.03
186 | UAGGGUA | 3.47
187 | CGUAGGG | 1.94
188 | GUUGGAA | 1.84
189 | CCUCAUC | -0.737
190 | CUGGGAA | 1.47
191 | ACUAUAC | -0.642
192 | AACGGAC | 0.413
193 | CGGAGCG | 1.23
194 | UAGGGAA | 3.15
195 | UCGACGA | -0.327
196 | GUUUCAC | -0.597
197 | AACCCCA | -0.483
198 | AGCUAUG | -0.168
199 | UGGAGUG | 3.08
200 | AAUGGGA | 4.35

Row | Sequence | RNAcompete 7-mer binding Z-score
201 | GGAAAAG | 3.24
202 | CCCCAAA | -0.6
203 | GAGAUGU | 0.361
204 | CUCGUGC | -0.789
205 | UUAGAAU | -0.152
206 | AAACCUC | -0.802
207 | CAAUGUC | -0.75
208 | GGGAAAG | 4.79
209 | GUAGUCA | 0.157
210 | GGAGAGA | 1.46
211 | UGGCUAG | 0.391
212 | GCAUGGC | 0.176
213 | GAUAUGC | -0.0577
214 | AGGGACG | 2.13
215 | AUGGGGA | 4.27
216 | UUAGGGG | 2.4
217 | CAUCAAG | -0.47
218 | GAUGGUC | 0.563
219 | GUAAGGG | 3.85
220 | AAUUAUA | -0.464

Reference: the supplement of paper PMC5499739
